MCF10A rerep = induces DNA re-replication in MCF 10a normal breast cells; 2.9% of 350,000 active; Potency, µM (series often up to 46.1 µM), usual class: activators; MCF 10A DNA re-replication, Hoechst nuclear intensity, 48 h; further: nearly all actives have a fitted effect of over 50% in size
KB-3-1 cytotox = KB-3-1 parental cell cytotoxicity | Potency, µM (series often up to 46.1 µM), actives largely listed as cytotoxic | KB-3-1 viability, CellTiter-Glo ATP luminescence, 72 h | 1.4% of 400,000 active; further: nearly all actives have a fitted effect of over 60% in size
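Here the drug-naive KB-3-1 line serves as comparator for MDR sub-line selectivity; cells received compound titrations, 72 h at 37 °C, then CellTiter-Glo readout.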
SW480 rerep = inducers of DNA re-replication in SW480 colon cancer cells; 1.8% of 340,000 active; SW480 DNA re-replication, Hoechst DNA content imaging, 48 h; Potency, µM (titrated, usually from 46.1 µM), usual class: activators; further: nearly all actives have a fitted effect of over 55% in size
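Readout is total intensity of Hoechst-stained nuclei, excited at 405 nm and collected at 500-530 nm. Compound treatment lasted 48 hr at 37 C in 5% CO2 before staining.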
S-ASM inh = inhibitors of human secretory acid sphingomyelinase | 0.006% of 340,000 active | placental ASM, HMU-PC fluorogenic substrate, 60 min | P17405 | Potency, µM (doses to about 57.5 µM), usual class: inhibitors
Target sequence (P17405 47-631 limits assumed): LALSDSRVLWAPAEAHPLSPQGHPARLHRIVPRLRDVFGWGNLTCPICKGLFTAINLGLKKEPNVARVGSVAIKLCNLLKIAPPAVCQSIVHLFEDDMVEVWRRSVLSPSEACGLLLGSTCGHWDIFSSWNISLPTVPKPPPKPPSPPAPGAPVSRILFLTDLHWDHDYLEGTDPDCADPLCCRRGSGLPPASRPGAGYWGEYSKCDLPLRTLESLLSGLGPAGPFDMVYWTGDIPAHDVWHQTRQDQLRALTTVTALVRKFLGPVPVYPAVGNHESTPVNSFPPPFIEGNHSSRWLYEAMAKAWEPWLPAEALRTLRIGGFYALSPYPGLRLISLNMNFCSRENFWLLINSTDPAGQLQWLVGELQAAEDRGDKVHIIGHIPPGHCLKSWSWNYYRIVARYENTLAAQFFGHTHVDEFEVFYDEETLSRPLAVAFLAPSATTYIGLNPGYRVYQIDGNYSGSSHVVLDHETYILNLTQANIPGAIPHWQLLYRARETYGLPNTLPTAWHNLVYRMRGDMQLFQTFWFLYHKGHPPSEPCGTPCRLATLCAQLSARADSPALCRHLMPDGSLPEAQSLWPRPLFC
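HMU-PC0 cleavage (9 uM final) by human placental ASM, 60 min at 37 °C following 10 min compound exposure at RT; stopped at pH 10, fluorescence Ex 386/Em 447 nm.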
Giardia kill = kills Giardia lamblia; Giardia lamblia trophozoite viability; activity change, % at 7.66 µM, hits read low; 0.15% of 340,000 active; AID 540267; in the data active means activity change below about -80%; inconclusive means between about -30% and that limit;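 further: parasites exposed to compound for two days anaerobically before the ATP read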
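Killing of trophozoites was scored by loss of ATP luminescence after a 48 hrs anaerobic exposure to compounds at 37 deg C, using 100 cells per well.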
KB-V1 cytotox = kills drug-selected multidrug resistant KB-V1 cells; KB-V1 MDR cells viability, CellTiter-Glo, 72 h; Potency, µM (top dose mostly 46.1 µM), actives largely listed as cytotoxic; 3.4% of 400,000 active; AID 1347076; further: nearly all actives have a fitted effect of over 60% in size
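Cytotoxicity via CellTiter-Glo luminescence after 72 h compound exposure at 37 degrees C. Cells: drug-selected KB-V1 line, DMEM phenol-red free plus 10% FBS. Compounds tested at multiple concentrations; normalized data fitted to concentration-effect curves.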
Of the large screens only hits and unclear results are named; the others gave an inactive call. The list is not random: actives were taken first. Their share in the collection is about 6.9%. Unless noted, the call rests on the fitted dose curve; in most records, active means well fitted curve in the direction sought with a large enough effect; inconclusive means small, poorly fitted or top-dose-only effect, or another doubt; inactive means no such curve, though single readings can be large; an effect the other way counts as inactive or inconclusive.

CCOC(=O)N1CCN(C(=O)CSCC(=O)Nc2nc(-c3ccccc3)cs2)CC1	KB-V1 cytotox 16.4µM
COc1cc(CN(C(=O)c2ccccc2[N+](=O)[O-])c2ccccn2)cc(OC)c1OC	none (no result: MCF10A rerep, SW480 rerep, S-ASM inh, Giardia kill)
CC(c1ccc(N(C)C)cc1)c1ccnc2ccccc12 (configuration not stated)	KB-3-1 cytotox inconclusive (no result: MCF10A rerep, SW480 rerep, S-ASM inh, Giardia kill)
CC(C)Cn1c(N)c(C(=O)COC(=O)c2c(F)cccc2F)c(=O)n(C)c1=O	MCF10A rerep 0.52µM, KB-3-1 cytotox inconclusive
NC(=S)NS(=O)(=O)c1ccc(N)cc1	none (no result: KB-3-1 cytotox, S-ASM inh, Giardia kill, KB-V1 cytotox)
Cc1cccc(CN2C(=O)N/C(=C/c3ccc(C)s3)C2=O)c1	MCF10A rerep 7.3µM, KB-3-1 cytotox 23µM, SW480 rerep inconclusive, KB-V1 cytotox 15µM
Cc1ccc(Cn2ccn(Cc3ccccc3C)c(=O)c2=O)cc1	none (no result: MCF10A rerep, SW480 rerep, S-ASM inh, Giardia kill)
O=c1c2c3c(sc2n(Cc2ccccc2F)c(=O)n1-c1ccc(Cl)cc1)CCCC3	none (no result: MCF10A rerep, SW480 rerep, S-ASM inh, Giardia kill)
NC(=O)c1nsc(C(=O)N(c2ccccc2)C(C(=O)NC2CCCC2)c2ccc3ncccc3c2)c1N (configuration not stated)	MCF10A rerep 21µM
O=C(Nc1cc(Cl)ccc1Cl)N1CCN(C(=O)Nc2cc(Cl)ccc2Cl)CC1	KB-V1 cytotox 15µM
CC(=O)NC(c1ccc(C(C)C)cc1)c1ccc2cccnc2c1O (configuration not stated)	MCF10A rerep inconclusive, KB-3-1 cytotox 0.651µM, SW480 rerep 0.82µM, KB-V1 cytotox inconclusive
Cc1ccc(C(=O)Nc2cccc(C(F)(F)F)c2)cc1NC(=O)c1c[nH]c2cc(C(F)(F)F)ccc2c1=O	KB-3-1 cytotox inconclusive
Fc1ccc2c(c1)C1OCCCC1C(c1ccccc1)N2 (configuration not stated)	MCF10A rerep 6.5µM, SW480 rerep inconclusive
O=C(NCCc1ccccc1)c1ccc2c(c1)OCCO2	Giardia kill -81, KB-V1 cytotox inconclusive
O=C1C(=O)c2ccccc2C([O-])=C1[n+]1ccccc1	none
CCCOc1ccc(OCCNC2CCCC2)cc1	MCF10A rerep inconclusive, KB-V1 cytotox 23µM
OC(CN1CCOCC1)CN(c1ccccc1)c1ccccc1 (configuration not stated)	KB-V1 cytotox 15µM
O=C(NCCOc1ccccc1)c1n[nH]c(=O)c2ccccc12	KB-V1 cytotox 23.1µM
CCC(C)NC(=O)c1ccc2nc(-c3cccs3)c(-c3cccs3)nc2c1 (configuration not stated)	KB-3-1 cytotox 10µM (no result: MCF10A rerep, SW480 rerep, S-ASM inh)
C#C[C@]1(O)CC[C@@H]2[C@H]3CCC4=CC(=O)CC[C@H]4[C@H]3C(=C)C[C@@]21CC	none (no result: KB-3-1 cytotox, S-ASM inh, Giardia kill, KB-V1 cytotox)
CCOC(=O)c1ccccc1NC(=O)Cn1c(=O)n(CCC(=O)NCc2ccccc2OC)c(=O)c2ccccc21	none (no result: MCF10A rerep, SW480 rerep, S-ASM inh, Giardia kill)
c1ccc2c(c1)OCC(c1nnc3sc(-c4ccc5c(c4)OCO5)nn13)O2 (configuration not stated)	none
CCOc1cc(C)c(Cl)cc1S(=O)(=O)n1cnc2ccccc21	none
CS(=O)(=O)N1CCC(C(=O)Nc2ccc(Oc3ccccc3)cc2)CC1	MCF10A rerep 9.2µM, SW480 rerep 16µM, KB-V1 cytotox inconclusive
CCOC(=O)c1ccccc1OCc1cc(C2Nc3ccccc3C(=O)N2c2cccc3ccccc23)ccc1OC (configuration not stated)	KB-3-1 cytotox inconclusive (no result: MCF10A rerep, SW480 rerep, S-ASM inh)
COc1cc(Cl)c(CNC[C@H]2O[C@@H](n3cnc4c(N)ncnc43)[C@H](O)[C@@H]2O)c(Cl)c1O	MCF10A rerep 7.31µM
CCOc1ccc(NC(=O)c2cnn(-c3ccc(C)c(Cl)c3)c2C2CCNCC2)cc1	KB-V1 cytotox inconclusive (no result: MCF10A rerep, SW480 rerep, S-ASM inh, Giardia kill)
O=C(NCc1ccccc1)c1ccc2c(=O)n(CC3CCCO3)c(=S)[nH]c2c1 (configuration not stated)	none
CCc1c(C)nc2cc(-c3ccc(OC)c(OC)c3)nn2c1NCC1CC1	MCF10A rerep 21µM, KB-3-1 cytotox inconclusive, KB-V1 cytotox 5.2µM
COc1ccc(-n2ncc(C(=O)Nc3cccc(C(F)(F)F)c3)c2C2CCN(C(=O)OC(C)(C)C)CC2)cc1	none (no result: MCF10A rerep, SW480 rerep, S-ASM inh, Giardia kill)
c1ccc(-n2cnnn2)cc1	none (no result: KB-3-1 cytotox, S-ASM inh, Giardia kill, KB-V1 cytotox)
CCN1CCCc2cc(CN(CCN3CCOCC3)C(=O)Nc3ccc(C)c(C)c3)ccc21	MCF10A rerep inconclusive, KB-V1 cytotox 21µM
Cc1cc(Oc2ccccc2)nc(NCc2ccccc2)n1	KB-3-1 cytotox 16.4µM, SW480 rerep inconclusive, KB-V1 cytotox 20.6µM
